Experimental data: PubChem BioAssay
Calls of active or inactive are those of the source.

Columns and labels:
[1] = system: Plasmodium falciparum Sir2 (PF13_0152, Sir2A); assay: pfSir2 binders on small-molecule microarrays, primary screen, biochemical, small-molecule microarray, 635 nm fluorescence (AID 1098); settings: small-molecule microarray binding, fluorescence 635 nm; higher = more signal;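 also: score merges spot fluorescence intensity with its signal-to-noise ratio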
[2] = small-molecule microarray binders of probe aDKK1, primary screen, biochemical, biotinylated probe, 635/667 nm fluorescence (AID 1099); settings: higher = more signal;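 also: score merges 667nm spot fluorescence with signal to noise across triplicate slides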
[3] = small-molecule microarray binders of probe aCHRDL2, primary screen, biochemical, biotinylated probe, 635/667 nm fluorescence (AID 1100); settings: higher = more signal
[4] = splicing luciferase reporter signal modulators, primary screen, spliceosome inhibition project, cell-based, HEK293, splice +/- reporter (AID 1101); settings: luminescence, 24 h, higher = more signal, called active from +8 up or from −8 down;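 also: HEK293 cells carrying a splicing-competent luciferase reporter gene; test concentration not given here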
[5] = molecular target: Fibroblast growth factor 10 (Homo sapiens) (UniProt O15520); assay: FGF10 binders on small-molecule microarrays, primary screen, biochemical, small-molecule microarray, 635 nm fluorescence (AID 1102); settings: FGF10 binding, fluorescence 635 nm, higher = more signal
Fibroblast growth factor 10 (Homo sapiens), sequence (O15520 whole entry, looked up): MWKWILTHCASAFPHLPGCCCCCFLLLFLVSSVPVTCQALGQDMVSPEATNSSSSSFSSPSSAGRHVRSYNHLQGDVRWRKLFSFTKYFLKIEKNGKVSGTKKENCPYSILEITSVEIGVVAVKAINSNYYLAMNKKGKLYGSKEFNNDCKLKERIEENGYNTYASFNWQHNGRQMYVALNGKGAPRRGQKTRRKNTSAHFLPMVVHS

[6] = system: glycogen synthase kinase-3 (GSK3A per assay name; protocol says GSK3B); assay: GSK3 binders on small-molecule microarrays, primary screen, biochemical, small-molecule microarray, 635 nm fluorescence, GSK3A (AID 1103); settings: small-molecule microarray binding, fluorescence 635 nm; higher = more signal; also: the record names both GSK3A and GSK3B
[7] = molecular target: Epidermal growth factor receptor (Homo sapiens) (UniProt P00533); assay: EGFR binders on small-molecule microarrays, primary screen, biochemical, small-molecule microarray, 635 nm fluorescence (AID 1104); settings: EGFR binding, higher = more signal;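 also: score merges 667 nm emission intensity with spot signal to noise over triplicate slides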
Epidermal growth factor receptor (Homo sapiens), sequence (P00533 whole entry, looked up): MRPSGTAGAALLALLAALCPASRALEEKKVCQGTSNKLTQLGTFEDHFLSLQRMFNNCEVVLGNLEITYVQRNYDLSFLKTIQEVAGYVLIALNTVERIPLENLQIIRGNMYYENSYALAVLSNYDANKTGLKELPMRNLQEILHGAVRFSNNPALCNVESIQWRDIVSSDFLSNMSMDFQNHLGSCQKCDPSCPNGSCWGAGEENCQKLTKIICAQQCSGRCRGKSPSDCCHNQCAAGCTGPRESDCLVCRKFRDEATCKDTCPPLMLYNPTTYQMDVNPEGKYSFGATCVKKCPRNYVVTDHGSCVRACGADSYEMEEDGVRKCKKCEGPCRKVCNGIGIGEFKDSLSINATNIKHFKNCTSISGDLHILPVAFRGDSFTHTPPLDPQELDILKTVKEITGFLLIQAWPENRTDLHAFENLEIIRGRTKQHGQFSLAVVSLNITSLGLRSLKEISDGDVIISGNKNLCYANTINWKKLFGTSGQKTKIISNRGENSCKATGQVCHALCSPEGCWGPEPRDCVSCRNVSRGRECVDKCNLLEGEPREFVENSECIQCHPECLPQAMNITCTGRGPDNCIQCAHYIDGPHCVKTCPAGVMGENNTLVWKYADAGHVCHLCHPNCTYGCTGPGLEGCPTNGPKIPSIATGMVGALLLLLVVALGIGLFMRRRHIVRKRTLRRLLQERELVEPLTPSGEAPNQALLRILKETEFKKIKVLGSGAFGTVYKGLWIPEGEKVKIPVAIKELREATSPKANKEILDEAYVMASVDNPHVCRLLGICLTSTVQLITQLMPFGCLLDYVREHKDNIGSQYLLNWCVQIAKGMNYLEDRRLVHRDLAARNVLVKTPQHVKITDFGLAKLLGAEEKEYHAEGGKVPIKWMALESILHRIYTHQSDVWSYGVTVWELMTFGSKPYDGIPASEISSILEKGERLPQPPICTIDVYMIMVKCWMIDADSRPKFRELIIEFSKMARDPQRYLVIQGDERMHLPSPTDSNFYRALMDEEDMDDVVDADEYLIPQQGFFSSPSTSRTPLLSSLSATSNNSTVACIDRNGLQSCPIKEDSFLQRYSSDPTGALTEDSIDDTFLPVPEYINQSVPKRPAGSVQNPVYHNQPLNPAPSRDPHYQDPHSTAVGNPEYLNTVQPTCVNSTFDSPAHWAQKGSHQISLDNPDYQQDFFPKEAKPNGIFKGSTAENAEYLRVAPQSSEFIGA

[8] = molecular target: Follistatin-related protein 3 (Homo sapiens) (UniProt O95633); assay: FSTL3 binders on small-molecule microarrays, primary screen, biochemical, small-molecule microarray, 635 nm fluorescence (AID 1105); settings: FSTL3 binding, higher = more signal;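 also: score merges emission near 667 nm and signal to noise per printed spot across three slides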
Follistatin-related protein 3 (Homo sapiens), sequence (O95633 whole entry, looked up): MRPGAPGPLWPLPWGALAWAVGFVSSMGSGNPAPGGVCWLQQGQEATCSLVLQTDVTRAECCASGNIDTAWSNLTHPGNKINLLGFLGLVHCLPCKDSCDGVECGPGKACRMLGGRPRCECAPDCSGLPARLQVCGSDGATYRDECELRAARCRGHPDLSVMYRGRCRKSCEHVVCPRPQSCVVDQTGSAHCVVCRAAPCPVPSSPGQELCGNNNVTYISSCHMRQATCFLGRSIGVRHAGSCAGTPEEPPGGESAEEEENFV

[9] = molecular target: Dickkopf-related protein 1 (Homo sapiens) (UniProt O94907); assay: DKK1 binders on small-molecule microarrays, primary screen, biochemical, small-molecule microarray, 635 nm fluorescence scan (AID 1106); settings: DKK1 binding, higher = more signal;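 also: score merges emission near 667 nm with signal to noise over three replicate slides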
Dickkopf-related protein 1 (Homo sapiens), sequence (O94907 whole entry, looked up): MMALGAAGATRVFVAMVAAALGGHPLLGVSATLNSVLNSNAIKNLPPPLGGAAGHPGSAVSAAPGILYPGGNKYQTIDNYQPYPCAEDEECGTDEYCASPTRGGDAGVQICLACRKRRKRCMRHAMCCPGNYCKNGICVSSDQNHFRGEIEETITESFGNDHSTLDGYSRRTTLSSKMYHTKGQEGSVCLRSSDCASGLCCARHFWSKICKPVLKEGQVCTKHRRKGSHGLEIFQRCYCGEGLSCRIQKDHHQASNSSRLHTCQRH

[10] = system: Inhibin beta A chain (activin A); assay: INHBA (activin A) binders on microarrays, primary screen, biochemical, small-molecule microarray, 635 nm fluorescence scan (AID 1107); settings: small-molecule microarray binding, higher = more signal;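 also: mouse activin A protein probed at 4.33 µg/mL on printed slides; score merges bound-protein fluorescence near 667 nm with spot signal-to-noise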
[11] = system: Human papillomavirus type 1a protein E7 (residues 44-93); assay: HPV1a E7 fragment binders on microarrays, primary screen, biochemical, small-molecule microarray, residues 44-93, 635 nm fluorescence (AID 1108); settings: small-molecule microarray binding, fluorescence 635 nm; higher = more signal;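 also: E7 fragment applied at 1 µg/mL in TBST for 1 h at 4 C; score combines spot fluorescence with its signal to noise ratio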
[12] = modulators of HCV replicon luciferase signal, primary screen, HCV replication inhibitor project, Huh7 cells, luciferase reporter (AID 1109); settings: 48 h, higher = more signal;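 also: huh7 hepatoma cells harbouring a luciferase neomycin HCV replicon reporter; luciferase luminescence as measure of HCV replicon replication; test concentration not given here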
[13] = molecular target: Left-right determination factor 2 (Homo sapiens) (UniProt O00292); assay: LEFTY2 binders on small-molecule microarrays, primary screen, biochemical, small-molecule microarray, 635 nm fluorescence scan (AID 1110); settings: LEFTY2 binding, higher = more signal
Left-right determination factor 2 (Homo sapiens), sequence (O00292 whole entry, looked up): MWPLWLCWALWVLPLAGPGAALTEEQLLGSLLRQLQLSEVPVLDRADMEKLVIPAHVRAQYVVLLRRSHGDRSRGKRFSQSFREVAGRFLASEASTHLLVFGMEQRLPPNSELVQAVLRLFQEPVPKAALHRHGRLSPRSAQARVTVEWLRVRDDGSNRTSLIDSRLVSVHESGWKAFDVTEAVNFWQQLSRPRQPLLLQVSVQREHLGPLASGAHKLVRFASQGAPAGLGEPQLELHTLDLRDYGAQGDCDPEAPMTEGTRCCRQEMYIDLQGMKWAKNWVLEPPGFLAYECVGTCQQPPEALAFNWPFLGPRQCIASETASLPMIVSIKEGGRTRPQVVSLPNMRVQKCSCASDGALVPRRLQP

[14] = molecular target: Calmodulin-1 (Homo sapiens) (UniProt P0DP23); assay: CALM1 binders on microarrays, EGTA buffer, profiling panel, biochemical, small-molecule microarray, Cy5-labelled CALM1 (AID 1111); settings: Cy5-CALM1 binding fluorescence, higher = more signal;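 also: labelled calmodulin applied in Tris saline Tween buffer holding calcium plus EGTA and DTT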
[15] = molecular target: Calmodulin-1 (Homo sapiens) (UniProt P0DP23); assay: calcium-bound CALM1 binders on microarrays, profiling panel, artefact control for SMM control-protein annotation, biochemical, small-molecule microarray, Cy5-labelled CALM1, plus calcium (AID 1112); settings: Cy5-CALM1 binding fluorescence, higher = more signal;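 also: score merges spot fluorescence with signal to noise from triplicate slides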
[16] = small-molecule microarray binders of probe aWnt5a, primary screen, biochemical, biotinylated probe, 635/667 nm fluorescence (AID 1113); settings: higher = more signal;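 also: score merges 667 nm fluorescence intensity with signal-to-noise per printed feature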
[17] = small-molecule microarray binders of probe aShh, primary screen, biochemical, biotinylated probe, 635/667 nm fluorescence (AID 1114); settings: higher = more signal;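 also: probe is biotin-labelled aShh protein from a stem cell growth factor screen; measures binding of labelled protein to compounds printed on the slide; score merges feature fluorescence at 667 nm with signal-to-noise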
[18] = small-molecule microarray binders of probe aNog, primary screen, biochemical, biotinylated probe, 635/667 nm fluorescence (AID 1115); settings: higher = more signal;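 also: probe is biotinylated aNog protein used at 0.15 µg/mL for 1 h at 4 C; z-score combines 667 nm fluorescence of each spot with its signal to noise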
[19] = molecular target: Torsin-1A-interacting protein 1 (Homo sapiens) (UniProt Q5JTV8); assay: LAP1 binders from COS7 cell lysate, primary screen, small-molecule microarray, 635/667 nm fluorescence (AID 1116); settings: COS7-hLAP1 lysate binding, 635 nm fluorescence, higher = more signal
Torsin-1A-interacting protein 1 (Homo sapiens), sequence (Q5JTV8 whole entry, looked up): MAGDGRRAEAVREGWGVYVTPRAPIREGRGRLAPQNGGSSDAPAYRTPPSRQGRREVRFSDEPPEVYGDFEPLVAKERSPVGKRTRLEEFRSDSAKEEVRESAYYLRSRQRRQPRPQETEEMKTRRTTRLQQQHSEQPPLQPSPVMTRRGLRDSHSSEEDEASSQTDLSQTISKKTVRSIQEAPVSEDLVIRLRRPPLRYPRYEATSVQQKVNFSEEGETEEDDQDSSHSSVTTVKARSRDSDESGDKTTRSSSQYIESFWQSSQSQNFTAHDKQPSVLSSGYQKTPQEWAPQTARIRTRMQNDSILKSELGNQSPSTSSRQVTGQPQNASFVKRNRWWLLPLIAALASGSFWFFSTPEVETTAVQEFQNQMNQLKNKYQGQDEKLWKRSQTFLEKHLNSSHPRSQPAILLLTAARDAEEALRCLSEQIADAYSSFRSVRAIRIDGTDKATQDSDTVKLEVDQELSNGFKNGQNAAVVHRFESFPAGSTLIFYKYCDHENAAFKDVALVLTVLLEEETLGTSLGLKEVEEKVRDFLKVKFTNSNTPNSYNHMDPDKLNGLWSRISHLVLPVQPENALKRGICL

[20] = molecular target: Alpha-bungarotoxin (Bungarus multicinctus) (UniProt P60615); assay: alpha-bungarotoxin binders on microarray, profiling panel, artefact control for SMM control protein annotation, biochemical, small-molecule microarray, Alexa647 label, 635/667 nm fluorescence (AID 1117); settings: alpha-BTX-A647 binding fluorescence, higher = more signal
Alpha-bungarotoxin (Bungarus multicinctus), sequence (P60615 whole entry, looked up): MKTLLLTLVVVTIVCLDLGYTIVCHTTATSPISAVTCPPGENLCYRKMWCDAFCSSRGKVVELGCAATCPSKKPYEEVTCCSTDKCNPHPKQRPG

| Structure (SMILES) | composite z-score [1] | composite z-score [2] | composite z-score [3] | z-score [4] | composite z-score [5] | composite z-score [6] | composite z-score [7] | composite z-score [8] | composite z-score [9] | composite z-score [10] | composite z-score [11] | z-score [12] | composite z-score [13] | composite z-score [14] | composite z-score [15] | composite z-score [16] | composite z-score [17] | composite z-score [18] | composite z-score [19] | composite z-score [20] |
| --- | --- | --- | --- | --- | --- | --- | --- | --- | --- | --- | --- | --- | --- | --- | --- | --- | --- | --- | --- | --- |
| CCCNC(=O)[C@@]1(Sc2ccc(C)cc2)CC(=O)N(Cc2cc(C(F)(F)F)cc(C(F)(F)F)c2)[C@@H]1c1ccc(CO)cc1I | 1.24 | 0.832 | 1.11 | -2.39 (inactive) | -0.544 | -0.656 | -0.711 | -0.372 | -0.799 | 1.08 | -0.536 | -1.41 | -1.58 | 1.54 | 1.11 | -0.0512 | 0.0141 | 0.573 | 1.68 | 0.521 |
| C=CCC(OC(C)=O)[C@@H]1[C@@H](N(Cc2ccc(-c3ccccc3)cc2)C(=O)c2ccc(-c3ccccc3)cc2)c2cc(OCCCO)ccc2N1C(=O)c1ccc(-c2ccccc2)cc1 (stereo not given in full) | -0.104 | 0.603 | 0.672 | -1.34 (inactive) | -0.132 | -0.0347 | -0.137 | 0.145 | -0.141 | 1.11 | -0.172 | 0.967 | 0.337 | 0.681 | 0.92 | -0.11 | -0.324 | 0.347 | 0.315 | 0.459 |
| C=CCC(OC(C)=O)[C@@H]1[C@@H](N(Cc2cc3ccccc3o2)C(=O)c2ccc(-c3ccccc3)cc2)c2cc(OCCCO)ccc2N1C(=O)c1ccc(-c2ccccc2)cc1 (stereo not given in full) | -0.149 | 0.232 | 0.641 | -1.04 (inactive) | 0.0657 | -0.402 | -0.154 | 0.0956 | -0.0818 | 1.27 | -0.292 | -0.366 | 0.0559 | 0.0671 | 1.29 | 0.0628 | -0.282 | 0.502 | 0.2 | 0.484 |
| O=C(O)[C@H]1C[C@H]2C(=O)N[C@@H](Cc3ccccc3)C(=O)N2[C@H]1c1ccc(O)cc1 | 1.56 | 0.844 | 0.913 | -0.282 (inactive) | -0.349 | 0.661 | -0.502 | -0.192 | -0.0944 | 0.945 | -0.067 | -0.262 | -0.307 | -0.195 | 0.504 | -0.0678 | -0.0783 | 0.586 | 0.777 | 0.824 |
| COC(=O)C(CC#Cc1ccc2c(c1)[C@]1(C(=O)N2)[C@H](c2ccccc2OCCO)N2[C@H](c3ccccc3)[C@H](c3ccccc3)OC(=O)[C@H]2[C@@H]1C(=O)N1CCCCCCC1)C(=O)OC | 2.12 | 3.07 | 1.7 | -1.09 (inactive) | 1.55 | 1.47 | 1.91 | 1.77 | 2.52 | 1.79 | 1.48 | -1.95 | 1.73 | 3.07 | 1.76 | 1.46 | 2.72 | 3.54 | 5.82 | 3.89 |
